# The panel holds about 83,000 compounds, 20% with a hit somewhere; the sample as a whole holds those more often.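 Assay: single dose, 48 h. Readout: percent growth (0 = no net growth; negative = cell death). Active: <10.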 A number with no mark means an inactive call. Calls of active or inactive are those of the source.
# How the values were obtained:
# Assay in all cases: NCI-60 one-dose screen, 48 h (100 = growth as untreated, 0 = no growth, -100 = all killed)
# Settings in all cases: 10 µM unless noted
# [1] = system: BT-549 breast
# [2] = system: MDA-MB-435 melanoma
# [3] = system: SW-620 colon
# [4] = system: MCF7 breast
# [5] = system: HCT-116 colon
# [6] = system: HCC-2998 colon
# [7] = system: KM12 colon
Compound,growth [1],growth [2],growth [3],growth [4],growth [5],growth [6],growth [7]
Cc1ccc(C(=O)Nc2ccc(CN3CCN(C)CC3)c(C(F)(F)F)c2)cc1C#Cc1cncc2ncccc12,-82.3% (active),-93.3% (active),-66.6% (active),-65.4% (active),-84.7% (active),34.8%,-81.6% (active)
O=C(Nc1cccc(Cn2c(=O)[nH]c3ccc(Oc4ncccn4)cc3c2=O)c1)c1cccc(F)c1,71.4%,51%,95.3%,57.9%,70.8%,92.5%,66.6%
C=CN(C)S(C)(=O)=O,46.8%,-35.4% (active),19.9%,4.56% (active),19.7%,53%,33.6%
Cc1cc2c(-c3nc4ccccc4n3C)c(O)c(O)cc2c(O)c1-c1c(C)cc2c(-c3nc4ccccc4n3C)c(O)c(O)cc2c1O,20%,34.2%,54.3%,19.6%,7.37% (active),66.5%,24.7%
COc1ccc2c(N)ncc(C#Cc3cc(C(=O)Nc4ccc(CN5CCN(C)CC5)c(C(F)(F)F)c4)cnc3C)c2c1,46%,-56.7% (active),-57.7% (active),-49.2% (active),-75.8% (active),19.3%,-49.1% (active)
Clc1ccc(N/N=C(/c2ccccc2)c2ccccn2)nc1,55%,57.3%,44.8%,-1.28% (active),5.31% (active),45.1%,43.2%
CCCCCSc1ccc2nc(NC(=O)OCCC)sc2c1,34.2%,-40.5% (active),22.9%,14.3%,25.3%,74%,24.9%
Cc1nc2ccccc2c(=O)n1-c1cccc(OCc2cn(-c3cccc(O)c3)nn2)c1,99.8%,108%,104%,94.3%,95.2%,103%,95.2%
CC(=O)Nc1ccc(C(=O)/C=C/c2ccc(N(C)C)cc2)cc1,101%,98.1%,110%,78.3%,102%,102%,97.7%
C/C(=N\Nc1ccc(Cl)cn1)c1ccccn1,9.46% (active),26.4%,27%,3.89% (active),1.21% (active),27%,20%
CCN(CC)CCCC(C)Nc1c(C)cnc2cc(Cl)c(C)cc12 (centres undefined),69.2%,89.9%,85.9%,85.6%,56.9%,74.5%,81.9%
COc1cc(-c2c3c(cn2CCN2CCCCC2)-c2oncc2CC3)cc(OC)c1OC,105%,101%,95.2%,91%,89.5%,106%,107%
CC(=O)C(CO)C(=O)Nc1ccccc1 (centres undefined),106%,106%,109%,91.5%,106%,99.3%,104%
COc1cc(OC)c(/C=C/c2ccc3ccccc3[n+]2C)c(OC)c1,-0.0814% (active),-30.6% (active),13.5%,3.94% (active),2.2% (active),13.4%,-49.2% (active)
COC(=O)c1ccc2[nH]c(O)c(C(=Nc3ccc(N(C)C(=O)CN4CCN(C)CC4)cc3)c3ccc(OC)cc3)c2c1,22.5%,29.6%,4.33% (active),23.9%,3.03% (active),30.8%,13.1%
Cc1nc2c(nnn2-c2ccccc2)c2nc(-c3ccc(Cl)cc3)oc(=O)c12,107%,106%,107%,95.2%,109%,111%,113%
Cc1ccc(S(=O)(=O)N/N=C2\CC3CCC2C3)cc1 (centres undefined),107%,103%,106%,97%,103%,120%,105%
Nc1ccc(N=Nc2ccccc2)c2cc(S(=O)(=O)O)ccc12,114%,108%,106%,86.5%,104%,103%,103%
O=C(CN1C(=O)NC(c2ccccc2)(c2ccccc2)C1=O)c1ccc(N2CCCC2)cc1,66.4%,-4.2% (active),70.2%,49.8%,66%,101%,65.8%
CC(C)OC(=O)c1ccc2n1CCCc1cnc(Nc3ccccc3)nc1-2,86.4%,42.7%,91%,65.4%,73.2%,104%,52.8%
Cc1ccc(S(=O)(=O)Nc2cccc(Cn3c(=O)[nH]c4ccc(Oc5ncccn5)cc4c3=O)c2)cc1,65.2%,-10.1% (active),64.8%,32.5%,59%,81.3%,39.6%
N#CCc1ncc(-c2ccc(C(F)(F)F)cc2)c(NC2CCCCCC2)n1,9.45% [100 µM] (active),0.369% [100 µM] (active),19% [100 µM],18.4% [100 µM],8.09% [100 µM] (active),38.1% [100 µM],8.14% [100 µM] (active)
CCCCCSc1ccc2nc(NC(=O)OCC)sc2c1,37.2%,-47% (active),19.6%,13.9%,26%,55%,19.7%
Cc1ncc(C(=O)Nc2ccc(CN3CCN(C)CC3)c(C(F)(F)F)c2)cc1C#Cc1c(N)ncc2ccccc12,-96.4% (active),-92.3% (active),-60.6% (active),-71.7% (active),-88.2% (active),-89.6% (active),-68.1% (active)
O=c1c2c(c3ccccc3n1-c1ccccc1)NC(=S)NC2c1ccccc1 (centres undefined),,111%,107%,,96.1%,98.8%,104%
COc1ccc(-c2nc(Nc3nc4ccccc4[nH]3)nc(N)c2C#N)cc1,86.4%,117%,108%,90.2%,93.8%,,108%
